# KCNH2 3.1 inh – qHTS for Inhibitors of KCHN2 3.1: Mutant qHTS | U2OS KCNH2 3.1, thallium flux FluxOr; active compounds read low | 0.95% of 340,000 active | activity change, % (tested at about 1.8 µM);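 active = maximum activity change below -70%; inconclusive = maximum activity change from -70% to -50%; inactive = maximum activity change above -50%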;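 note: thallium influx rate constant from kinetic fluorescence after stimulation buffer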
#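 U2OS cells transduced with KCNH2 3.1 mutant virus (1.77 x 10^8 /mL, 4 h), plated overnight at 37 C, loaded 45 min with FluxOr dye plus Red40 quencher. Thallium flux rate constant from kinetic reads after stimulation buffer, normalised to controls.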
# GLS inhibitor – qHTS for Inhibitors of Glutaminase (GLS); Glutaminase kidney isoform, mitochondrial (Homo sapiens), O94925; GLS enzymatic activity, qHTS titration; Potency, µM (titrated, usually from 45.5 µM), most hits filed as inhibitors; 0.21% of 410,000 active; AID 624170, 2012
# Target sequence (O94925 whole entry, looked up, canonical isoform): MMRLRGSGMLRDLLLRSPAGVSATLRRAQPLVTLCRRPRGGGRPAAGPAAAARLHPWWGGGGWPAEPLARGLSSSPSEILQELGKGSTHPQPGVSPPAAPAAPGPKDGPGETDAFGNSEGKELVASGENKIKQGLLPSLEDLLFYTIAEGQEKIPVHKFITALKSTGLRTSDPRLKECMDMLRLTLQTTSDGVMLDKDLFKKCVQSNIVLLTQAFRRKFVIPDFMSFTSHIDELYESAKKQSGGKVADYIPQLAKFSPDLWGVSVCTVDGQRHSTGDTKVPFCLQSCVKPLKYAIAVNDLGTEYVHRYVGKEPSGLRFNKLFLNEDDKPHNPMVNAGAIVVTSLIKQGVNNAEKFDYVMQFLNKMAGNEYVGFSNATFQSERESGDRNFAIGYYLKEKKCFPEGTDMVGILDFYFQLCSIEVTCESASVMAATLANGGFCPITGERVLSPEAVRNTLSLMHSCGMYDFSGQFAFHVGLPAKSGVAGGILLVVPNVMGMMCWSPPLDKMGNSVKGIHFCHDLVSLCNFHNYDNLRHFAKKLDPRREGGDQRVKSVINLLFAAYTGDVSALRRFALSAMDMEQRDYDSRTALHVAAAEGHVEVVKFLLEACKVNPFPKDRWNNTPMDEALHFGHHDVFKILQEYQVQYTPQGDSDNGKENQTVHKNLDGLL
#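 hKGA; 45 mM KH2PO4 pH 8.2 + 0.02% Tween-20; cpd via pin tool; 1 mM Gln soln; GluOx/HRP/Amplex Red; RT 30 min; fluor. t0 & final.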
# hERG WT inh – qHTS for Inhibitors of KCHN2 3.1: Wildtype qHTS; U2OS, BacMam KCNH2, thallium flux FluxOr; active compounds read low; activity change, % at 1.84 µM; 0.37% of 340,000 active;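 active = maximum activity change below -70%; inconclusive = maximum activity change between -70% and -50%; inactive = maximum activity change above -50%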
#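 U2OS cells transduced with wild-type KCNH2 virus are loaded with FluxOr dye for 45 min, and thallium flux is measured in kinetic reads before and after stimulation buffer. Rate constants are normalized to DMSO controls.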
# GLP1R inv ag – qHTS of GLP-1 Receptor Inverse Agonists (Inhibition Mode). Glucagon-like peptide 1 receptor (Homo sapiens), P43220. HEK293 GLP-1R CRE-luciferase, luminescence, 24 h; GLP-1R form is constitutively active. Potency, µM (titrated, usually from 38.3 µM), usual class: inhibitors. 1.6% of 410,000 active; note: nearly all actives have a fitted effect of over 55% in size
#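 GLP-1R inverse agonism mode: basal reporter luminescence in engineered HEK293 cells measured after one day of compound exposure at 37 deg C, with a 12 min room-temperature detection step.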
# GLP-1R agonist – qHTS of GLP-1 Receptor Agonists. HEK293 GLP-1R CRE-luciferase, luminescence, 4-6 h; cells express a hypersensitive GLP-1R form. Glucagon-like peptide 1 receptor (Homo sapiens), P43220. 0.007% of 380,000 active. Potency, µM (titrated, usually from 45.6 µM), actives largely listed as activators. AID 624172, 2012
# HEK293 tox – qHTS of GLP-1 Receptor Inverse Agonists: Cytotox Screen. 0.13% of 410,000 active. HEK293 cAMP-luciferase reporter cells, luminescence, 24 h. Potency, µM (titrated, usually from 38.3 µM), hits mostly inhibitors;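 note: loss of luciferase light is scored as toxicity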
#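 Compound-treated cells are incubated 24 hr at 37 deg C under 5% CO2 after a 12 hour attachment period, then luciferase detection reagent is added and luminescence is measured following 12 min at room temperature; lowered signal indicates toxicity.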
# Hits are given with their value; n = inactive; u = inconclusive; x = no result given; [ ] = dose if it differs, or a comment. An excerpt weighted towards active compounds, which were near 2.8% of everything screened. Unless noted, calls come from the whole dose curve; as a rule, active = well fitted curve in the direction sought with a large enough effect; inconclusive = small, poorly fitted or top-dose-only effect, or another doubt; inactive = no such curve, though single readings can be large; an effect the other way counts as inactive or inconclusive.
SMILES,KCNH2 3.1 inh,GLS inhibitor,hERG WT inh,GLP1R inv ag,GLP-1R agonist,HEK293 tox
O=C(CC1SC(=Nc2ccc(OC(F)F)cc2)N(CCN2CCOCC2)C1=O)Nc1ccc(F)cc1F (configuration not stated),-114,n,-101,u,n,n
O=C(Nc1ccccc1F)C1CCN(S(=O)(=O)c2cccnc2)CC1,n,n,n,n,n,n
O=C(Nc1nnc(SCc2ccc(F)cc2)s1)c1ccccn1,n,n,n,u,u,5.6µM
COc1ccc(C(=O)NC2CCCCCC2)cc1S(=O)(=O)Nc1ccc(Br)cc1,-80,n,n,n,n,n
CCc1ccccc1NC(=O)CN1C(=O)CCc2cc(S(=O)(=O)N3CCCCC3)ccc21,x,n,x,n,x,n
CC(C)(C)c1cc(C(=O)NNc2cc(C(F)(F)F)ccc2Cl)n(Cc2ccccc2)n1,n,u,n,4µM,n,n
Cc1nnc(NC(=O)CCn2cnc3ccccc3c2=O)s1,n,n,n,n[7.66 µM],n,n[7.66 µM]
O=C1C2C3C=CC(C2C(=O)N1CCO)C1C(=O)N(CCO)C(=O)C31 (configuration not stated),n,n,n,n,n,n
COc1ccc(N=C2S/C(=C\c3ccc(OCC(=O)O)cc3)C(=O)N2CCc2c[nH]c3ccccc23)cc1,n,10µM,n,n,n,n
COC(=O)CNC(=O)Cc1c(C)n(C(=O)c2ccc(Cl)cc2)c2ccc(OC)cc12,n,n,n,u,n,n
COc1cc(Cl)c(C)cc1NC(=O)CCc1c(C)nc2c3cccnc3nn2c1C,x,n,x,n,x,n
CCc1ccccc1NC(=O)C1CCCN(C(=O)c2cnn(-c3ccccc3)c2-n2cccc2)C1 (configuration not stated),x,n,x,u,x,n
COc1ccc(-c2noc(N3CCCC(C(=O)Nc4cc(F)ccc4F)C3)n2)cc1 (configuration not stated),n,n,n,n,n,n
CCN(CC)CCCNC(=O)CCC(=O)Nc1ccc2nc(N3CCC(C)CC3)cc(C)c2c1,n,n,n,7.08µM,n,n
Cc1cc(C)cc(-n2c(SCC(N)=O)nc3c([nH]c4ccccc43)c2=O)c1,x,n,x,u,n,n
Cc1ccc(S(=O)(=O)N2CCCc3cc(NC(=O)c4ccc(C(F)(F)F)cc4)ccc32)cc1,x,n,x,u,x,n
CCOC(=O)C1CCCN(C(=O)c2nn(-c3ccc(C)cc3)c(=O)n(C)c2=O)C1 (configuration not stated),x,n,x,n,x,n
CCN1C(=O)[C@@H]2Cc3c([nH]c4ccccc34)C(c3cc(OC)c(OC)c(OC)c3)N2C1=S (some centres not stated),n,n,n,u,n,n
Cc1cccc(CCN2CCN=C2Nc2ccccc2)c1,n,n,n,n,n,n
COc1ccc(CN(C)CC(O)COC(c2ccc(OC)cc2)c2ccc(OC)cc2)cc1 (configuration not stated),-113,n,u,u,n,u
CCc1ccc(CN(Cc2ccco2)C(=O)c2ccc(OC)cc2)cc1,x,n,x,u,x,n
CCN(C(=O)C1CCN(S(=O)(=O)c2cc(Br)cc3c2N(C(C)=O)CC3)CC1)c1cccc(C)c1,x,n,x,n,x,n
CCSc1nnc(NC(=O)c2ccc3ccccc3n2)s1,n,n,n,5µM,n,u
C=C(C)C1CCC(C)=C1COC(=O)Nc1ccccc1 (configuration not stated),n,n,n,8.9µM,n,n
COc1ccc(Cl)cc1NC(=O)Cn1c(=O)n(Cc2ccc(F)cc2)c(=O)c2cccnc21,x,n,x,n,x,n
SMILES,KCNH2 3.1 inh,GLS inhibitor,hERG WT inh,GLP1R inv ag,GLP-1R agonist,HEK293 tox
O=C(Cn1cncn1)N/N=C/c1cc([N+](=O)[O-])ccc1O,n,n,-104,n,n,n
O=C1CSC(c2cn(-c3ccccc3)nc2-c2cc3ccccc3o2)N1Cc1ccccc1 (configuration not stated),n,n,n,u,n,n
Cc1ccc(-n2c(SCC(=O)Nc3ccc4cn[nH]c4c3)nnc2-c2ccco2)cc1,-112,n,n,n,n,n
CCN1CCN(CCNC(=O)Nc2ccc([N+](=O)[O-])cc2)CC1,n,n,n,n,n,n
COc1ccc(CCNC(=O)CSc2ncc3c(n2)-c2cc(Cl)ccc2N(Cc2ccccc2)S3(=O)=O)cc1OC,x,n,x,n,x,n
CCOc1ncccc1C(=O)Nc1cc(S(=O)(=O)N2CCCCCC2)ccc1OC,n,n,n,n,n,n
CC(=O)c1ccc(N2CCN(S(=O)(=O)c3c(C)[nH]c(C)c3C(=O)N3CCCC3)CC2)cc1,n,n,n,n,n,n
COc1cccc(C(=O)Nc2ccc(NC(=O)C(C)(C)C)cn2)c1,n,n,n,12.6µM,n,n
CCC(=O)C1=C(c2ccc(Cl)cc2)N(C(=O)CC)n2c(C)nnc2S1,x,n,x,n,x,n
COc1ccc(/C=N\NC(=O)c2ccccc2OC)cc1COc1c(F)c(F)c(F)c(F)c1F,n,n,n,u,n,n
Nc1nc(Sc2ccc([N+](=O)[O-])c3nonc23)c2[nH]cnc2n1,n,u,n,u,n,8.91µM
COC(=O)CC1(C(=O)OC)Oc2ccc(Br)cc2C(=O)N1c1cccc(Cl)c1Cl (configuration not stated),n,n,n,u,n,u
CSc1cccc(CN2CCC(CO)(Cc3cccc(C(F)(F)F)c3)CC2)c1,u,n,n,u,n,u
O=C(CN(Cc1ccco1)Cc1ccco1)Nc1cc(S(=O)(=O)N2CCCCC2)ccc1Cl,n,n,n,10µM,n,n
CO[C@H]1[C@@H](O)[C@H](N)[C@@H](O[C@H]2O[C@@H]([C@H](C)N)CC[C@H]2N)[C@H](O)[C@@H]1N(C)C(=O)CN,x,n,x,x,n,x
CO/N=C/c1cccn1-c1nccc(OC)c1C#N,-190,n,-196,n,n,n
COc1ccc(OC)c(S(=O)(=O)N2CC=C(c3c(C)n(CC(=O)N4CCCC4)c4ccccc34)CC2)c1,x,n,x,n,x,n
Cc1cccc(NNC(=S)Nc2c(C)cccc2C)c1,n,n,n,3.2µM,n,u
CC(C)(C)c1csc(NNC(=O)c2ccc(Br)cc2)n1,n,5µM,n,u,n,n
CC(C)N(Cc1ccccc1)C(=O)CCc1ccccc1,n,n,n,u,n,n
